Assay [1] is described as follows: Human pregnane X receptor (PXR) small molecule agonists, qHTS cell viability counter screen (AID 1346977). Note: nearly all actives have a fitted effect of over 50% in size. As to conditions: PXR-Luc HepG2 viability, CellTiter-Fluor, 24 h; series mostly up to 92.4 µM. In short, it runs like this: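 Viability counter screen: CellTiter-Fluor signal in PXR-Luc HepG2 cells, 24hr compound exposure, 37C, 5% CO2.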
In general terms: qHTS replaces the single test concentration by a dilution series.

The nature of assay [2]: Caspase-3/7 induction in HepG2 cells by small molecules, qHTS assay (AID 1346978). Note: nearly all actives have a fitted effect of over 15% in size. The following applies: HepG2 caspase-3/7 activation, Caspase-Glo luminescence, 17 h; series mostly up to 92.4 µM. Summed up:
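Wild-type HepG2 cells, 2,000/well, settled 5 hr at 37 C and 5% CO2, then compound-treated for 17 hr; caspase-3/7 activity read by luminescent Caspase-Glo 3/7 after 30 min at room temperature.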

Assay [3] in a line: Caspase-3/7 induction in CHO-K1 cells by small molecules, qHTS cell viability counter screen (AID 1346979). Note: nearly all actives have a fitted effect of over 35% in size. Note: potency is the fitted concentration of half-maximal effect. As to conditions: CellTiter-Fluor fluorescence, 17 h; series mostly up to 92.4 µM. Summed up:
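Viability readout by fluorescence (CellTiter-Fluor) on wild-type CHO-K1 cells exposed for 16hr at 37C and 5% CO2 to compounds delivered in DMSO; reagent incubated 1hr before reading.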

A short description of assay [4]: Caspase-3/7 induction in CHO-K1 cells by small molecules, qHTS assay (AID 1346980). Note: nearly all actives have a fitted effect of over 15% in size. As to conditions: CHO-K1 caspase-3/7 induction, Caspase-Glo luminescence, 17 h; series mostly up to 92.4 µM. In short, it runs like this:
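Wild-type CHO-K1 cells exposed to compounds for 17hr at 37 C, 5% CO2. Caspase-3/7 activity then measured by Caspase-Glo 3/7 luminescence after 30min at room temperature.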

For assay [5], the target named is Nuclear receptor subfamily 1 group I member 2 (Rattus norvegicus) (UniProt Q9R1A7). The assay can be described thus: Rat pregnane X receptor (rPXR) activation by small molecules, qHTS assay (AID 1346983). Note: nearly all actives have a fitted effect of over 20% in size. The following applies: rPXR luciferase reporter cells, One-Glo luminescence, 24 h; max activation: stronger effect = higher value. In short, it runs like this: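 Cell-based rPXR activation assay: rPXR cells, 2,000 per well, rested 5hr at 37 C, then exposed to compounds in DMSO for 24 hr at 37 C. Luciferase activity read by One-Glo luminescence after 30 min at room temperature.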

The target in assay [6] is Nuclear receptor subfamily 1 group I member 2 (Homo sapiens) (UniProt O75469). Description: CYP3A4 induction through human pregnane X receptor (PXR) by small molecules, qHTS assay (AID 1346984). Note: nearly all actives have a fitted effect of over 40% in size. The following applies: DPX-2 HepG2 PXR, CYP3A4-luciferin luminescence, 24 h; series mostly up to 46.1 µM. In short, it runs like this:
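DPX-2 reporter cells; 24h cpd, 37C; Luciferin-IPA 3uM final x3h; One-Glo 30 min RT; lumi read.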

The target is the same in assay [7]. The assay can be described thus: Human pregnane X receptor (PXR) activation by small molecules, qHTS assay (AID 1346985). Note: nearly all actives have a fitted effect of over 40% in size. As to conditions: DPX-2 HepG2 CYP3A4-luciferase, 24 h; series mostly up to 38.3 µM. In short, it runs like this:
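DPX-2 cells (HepG2 co-transfected with a PXR response element and a CYP3A4-promoter luciferase construct) were seeded at 2,000 per well, rested 5 hr at 37C, then exposed to DMSO-dissolved compounds for 24 hr. Activation was read as luciferase luminescence.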

The target in assay [8] is Cytochrome P450 2D6 (Homo sapiens) (UniProt P10635). The assay can be described thus: Cytochrome P450 Family 2 Subfamily D Member 6 (CYP2D6) small molecule antagonists: luciferase reporter qHTS assay (AID 1671196). Note: nearly all actives have a fitted effect of over 50% in size. Note: potency is the fitted concentration of half-maximal effect. The following applies: P450-Glo CYP2D6 enzyme assay, luciferin luminescence, 1 h; series mostly up to 115 µM. In short, it runs like this:
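Inhibition of CYP2D6 was gauged by loss of luminescence, since light produced tracks the luciferin generated from a proluciferin substrate. A 10 min room-temperature preincubation preceded 1 h NADPH-supported turnover.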
For orientation: Reporter assays use an easily measured gene product as a stand-in for the process of interest.

Assay [9] has as its target Cytochrome P450 2C19 (Homo sapiens) (UniProt P33261). Description: Cytochrome P450 Family 2 Subfamily C Member 19 (CYP2C19) small molecule antagonists: luciferase reporter qHTS assay (AID 1671197). Note: nearly all actives have a fitted effect of over 65% in size. Note: potency is the fitted concentration of half-maximal effect. The following applies: P450-Glo CYP2C19 enzyme, luciferin luminescence, 1 h; series mostly up to 52.9 µM. In short, it runs like this: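 Quantitative high-throughput screen of the Tox21 library using CYP2C19 with proluciferin substrate. Reaction: NADPH regeneration, 37C, 1 h, after 10 min compound preincubation at room temperature. Readout: luminescence.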

Assay [10] addresses Cytochrome P450 2C9 (Homo sapiens) (UniProt P11712). The assay can be described thus: Cytochrome P450 Family 2 Subfamily C Member 9 (CYP2C9) small molecule antagonists: luciferase reporter qHTS assay (AID 1671198). Note: nearly all actives have a fitted effect of over 50% in size. Note: potency is the fitted concentration of half-maximal effect. The following applies: P450-Glo CYP2C9 enzyme assay, luciferin luminescence; series mostly up to 115 µM. In short, it runs like this: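 P450-Glo proluciferin substrate with CYP2C9 enzyme; 10 min RT preincubation, then NADPH regeneration 1 h at 37C; luciferin detection reagent 20 min RT, luminescence in relative luminescence units.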

In assay [11] the target is Cytochrome P450 1A2 (Homo sapiens) (UniProt P05177). The assay can be described thus: Cytochrome P450 Family 1 Subfamily A Member 2 (CYP1A2) small molecule antagonists: luciferase reporter qHTS assay (AID 1671199). Note: nearly all actives have a fitted effect of over 50% in size. Note: potency is the fitted concentration of half-maximal effect. As to conditions: P450-Glo CYP1A2 enzyme, luciferin luminescence, 1 h; series mostly up to 53 µM. In short, it runs like this: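 Signal from luciferin formed by CYP1A2 from a proluciferin substrate is read as luminescence, expressed in relative luminescence units. Compounds sit with enzyme 10 min, NADPH-driven reaction runs 1 h, all at room temperature.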

Assay [12] addresses Voltage-gated inwardly rectifying potassium channel KCNH2 (Homo sapiens) (UniProt Q12809). The assay can be described thus: Human Ether-a-go-go-Related Gene (hERG) channel small molecule antagonists: fluorescence cell-based qHTS assay (AID 1671200). The following applies: hERG-U2OS cells, FluxOR thallium flux fluorescence; series mostly up to 76.8 µM. Summed up:
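Thallium served as the potassium surrogate; its influx into dye-loaded U2OS cells carrying the channel was measured by fluorescence over 2 min.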

In assay [13] the target is Cytochrome P450 3A4 (Homo sapiens) (UniProt P08684). The assay can be described thus: Cytochrome P450 Family 3 Subfamily A Member 4 (CYP3A4) small molecule antagonists: luciferase reporter qHTS assay (AID 1671201). Note: nearly all actives have a fitted effect of over 50% in size. Note: potency is the fitted concentration of half-maximal effect. As to conditions: P450-Glo CYP3A4 enzyme, luciferin luminescence, 1 h; series mostly up to 115 µM. In short, it runs like this:
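Relative luminescence units after 20 min with luciferin detection reagent served as read-out. Beforehand, CYP3A4 turned over a proluciferin substrate for 1 h at room temperature with NADPH regeneration, following 10 min compound preincubation.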

For assay [14], the target named is Nuclear receptor subfamily 1 group I member 2 (Homo sapiens) (UniProt O75469). The assay can be described thus: Human pregnane X receptor (PXR) small molecule agonists, qHTS assay (AID 1346982). Note: nearly all actives have a fitted effect of over 35% in size. Note: potency is the fitted concentration of half-maximal effect. As to conditions: PXR-Luc HepG2, CYP3A4 luciferase reporter, 24 h; series mostly up to 92.4 µM. Summed up:
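Luminescence (ONE-Glo, 30 min RT) after 24 hr compound exposure of PXR-Luc HepG2 cells; cells rested 5 hr post-plating in 5% charcoal-stripped FBS medium.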

Assay [15] can be described thus: Caspase-3/7 induction in HepG2 cells by small molecules, qHTS cell viability counter screen (AID 1346981). Note: nearly all actives have a fitted effect of over 30% in size. The following applies: CellTiter-Fluor fluorescence, 17 h; series mostly up to 92.4 µM. Summed up: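 Counter screen for cytotoxicity: HepG2 exposed 16 hr to compounds, then CellTiter-Fluor viability signal (fluorescence, 1 hr reagent incubation).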

Consider twelve molecules from PubChem BioAssay (Tox21).

Molecules are shown by their SMILES. Values without a mark were called inactive. Records with an inconclusive call do not appear. The source made the active and inactive calls. Calls come from the whole dose curve; as a rule, active = well fitted curve in the direction sought with a large enough effect in the repeat runs; inconclusive = weak or mixed curves; inactive = no such curve, though single readings can be large; an effect the other way counts as inactive or inconclusive.
% is set by controls: 0 for no effect and ±100 for the full control effect.

Nuclear receptor subfamily 1 group I member 2 (Rattus norvegicus), sequence (Q9R1A7 whole entry, looked up): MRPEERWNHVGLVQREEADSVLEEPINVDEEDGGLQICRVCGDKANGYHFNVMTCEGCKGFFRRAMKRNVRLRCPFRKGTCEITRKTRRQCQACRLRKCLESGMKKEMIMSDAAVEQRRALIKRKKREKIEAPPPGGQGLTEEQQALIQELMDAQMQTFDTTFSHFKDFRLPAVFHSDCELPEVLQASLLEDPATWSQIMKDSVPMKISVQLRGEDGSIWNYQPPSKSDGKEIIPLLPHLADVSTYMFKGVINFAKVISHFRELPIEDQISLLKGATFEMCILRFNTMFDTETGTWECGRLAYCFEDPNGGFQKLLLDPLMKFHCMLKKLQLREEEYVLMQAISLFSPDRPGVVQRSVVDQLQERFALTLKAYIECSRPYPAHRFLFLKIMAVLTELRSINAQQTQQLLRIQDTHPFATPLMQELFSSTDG
Cytochrome P450 2C9 (Homo sapiens), sequence (P11712 whole entry, looked up): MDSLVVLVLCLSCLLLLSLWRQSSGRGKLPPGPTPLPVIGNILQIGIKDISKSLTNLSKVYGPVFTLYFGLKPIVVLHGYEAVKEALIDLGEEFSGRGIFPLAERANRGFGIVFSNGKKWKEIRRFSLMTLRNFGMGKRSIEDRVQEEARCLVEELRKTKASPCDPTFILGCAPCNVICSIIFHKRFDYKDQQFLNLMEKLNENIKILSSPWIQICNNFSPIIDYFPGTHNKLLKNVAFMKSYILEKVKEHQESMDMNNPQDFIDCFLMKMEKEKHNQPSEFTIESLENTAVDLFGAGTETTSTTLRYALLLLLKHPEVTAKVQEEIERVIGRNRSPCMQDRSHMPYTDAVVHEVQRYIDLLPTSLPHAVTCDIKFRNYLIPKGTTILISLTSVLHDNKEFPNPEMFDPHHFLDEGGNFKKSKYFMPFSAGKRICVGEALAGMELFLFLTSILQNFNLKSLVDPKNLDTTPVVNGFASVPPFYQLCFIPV
Cytochrome P450 2D6 (Homo sapiens), sequence (P10635 whole entry, looked up): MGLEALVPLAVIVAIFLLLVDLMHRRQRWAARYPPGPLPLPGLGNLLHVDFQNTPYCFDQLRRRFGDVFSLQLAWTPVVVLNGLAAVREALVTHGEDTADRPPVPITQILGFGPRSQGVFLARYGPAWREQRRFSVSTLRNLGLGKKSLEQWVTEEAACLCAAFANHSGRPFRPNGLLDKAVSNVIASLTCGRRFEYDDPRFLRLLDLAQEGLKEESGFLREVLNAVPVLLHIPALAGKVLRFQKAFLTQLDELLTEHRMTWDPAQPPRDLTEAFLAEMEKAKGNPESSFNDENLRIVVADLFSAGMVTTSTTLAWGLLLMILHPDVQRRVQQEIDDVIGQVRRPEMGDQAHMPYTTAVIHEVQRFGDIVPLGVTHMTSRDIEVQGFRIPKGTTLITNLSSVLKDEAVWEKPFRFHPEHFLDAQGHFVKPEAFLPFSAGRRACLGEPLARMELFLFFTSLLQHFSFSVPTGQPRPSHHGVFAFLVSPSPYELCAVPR
Cytochrome P450 1A2 (Homo sapiens), sequence (P05177 whole entry, looked up): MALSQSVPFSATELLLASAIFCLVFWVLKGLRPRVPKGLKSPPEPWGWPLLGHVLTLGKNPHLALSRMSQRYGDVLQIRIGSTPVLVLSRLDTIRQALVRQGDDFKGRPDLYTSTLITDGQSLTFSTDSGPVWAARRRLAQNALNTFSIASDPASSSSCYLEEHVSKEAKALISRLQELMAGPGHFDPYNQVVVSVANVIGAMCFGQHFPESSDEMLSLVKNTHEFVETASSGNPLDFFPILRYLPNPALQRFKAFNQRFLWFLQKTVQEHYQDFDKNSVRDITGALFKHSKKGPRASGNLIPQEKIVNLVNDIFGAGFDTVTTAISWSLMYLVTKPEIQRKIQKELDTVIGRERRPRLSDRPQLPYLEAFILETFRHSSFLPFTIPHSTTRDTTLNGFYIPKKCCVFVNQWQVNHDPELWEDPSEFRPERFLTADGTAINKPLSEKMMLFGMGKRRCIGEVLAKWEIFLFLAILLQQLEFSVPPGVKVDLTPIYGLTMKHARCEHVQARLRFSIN
Cytochrome P450 3A4 (Homo sapiens), sequence (P08684 whole entry, looked up): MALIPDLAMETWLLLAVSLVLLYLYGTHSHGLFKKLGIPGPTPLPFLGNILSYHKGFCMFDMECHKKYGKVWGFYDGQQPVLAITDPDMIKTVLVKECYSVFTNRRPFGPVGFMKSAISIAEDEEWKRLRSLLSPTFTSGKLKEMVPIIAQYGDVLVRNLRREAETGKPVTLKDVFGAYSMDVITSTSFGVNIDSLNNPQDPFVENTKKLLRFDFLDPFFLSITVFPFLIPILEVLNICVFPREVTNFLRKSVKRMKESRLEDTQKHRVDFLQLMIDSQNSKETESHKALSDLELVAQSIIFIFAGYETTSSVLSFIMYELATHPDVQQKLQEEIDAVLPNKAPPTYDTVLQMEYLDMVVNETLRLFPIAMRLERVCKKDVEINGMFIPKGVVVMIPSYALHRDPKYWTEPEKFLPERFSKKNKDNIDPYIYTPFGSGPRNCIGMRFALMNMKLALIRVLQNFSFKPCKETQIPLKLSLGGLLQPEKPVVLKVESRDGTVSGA
Nuclear receptor subfamily 1 group I member 2 (Homo sapiens), sequence (O75469 whole entry, looked up): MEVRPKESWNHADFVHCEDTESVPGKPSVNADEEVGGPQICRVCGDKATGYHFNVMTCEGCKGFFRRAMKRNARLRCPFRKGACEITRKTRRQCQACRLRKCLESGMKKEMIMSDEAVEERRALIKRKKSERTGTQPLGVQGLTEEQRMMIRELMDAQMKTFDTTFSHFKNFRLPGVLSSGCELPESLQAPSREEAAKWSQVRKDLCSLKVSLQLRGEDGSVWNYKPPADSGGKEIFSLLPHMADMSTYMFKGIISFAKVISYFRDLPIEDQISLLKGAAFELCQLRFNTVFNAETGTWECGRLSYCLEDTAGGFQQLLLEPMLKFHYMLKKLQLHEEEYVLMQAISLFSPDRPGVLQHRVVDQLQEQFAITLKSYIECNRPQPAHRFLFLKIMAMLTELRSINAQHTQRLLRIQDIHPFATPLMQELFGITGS
Voltage-gated inwardly rectifying potassium channel KCNH2 (Homo sapiens), sequence (Q12809 whole entry, looked up): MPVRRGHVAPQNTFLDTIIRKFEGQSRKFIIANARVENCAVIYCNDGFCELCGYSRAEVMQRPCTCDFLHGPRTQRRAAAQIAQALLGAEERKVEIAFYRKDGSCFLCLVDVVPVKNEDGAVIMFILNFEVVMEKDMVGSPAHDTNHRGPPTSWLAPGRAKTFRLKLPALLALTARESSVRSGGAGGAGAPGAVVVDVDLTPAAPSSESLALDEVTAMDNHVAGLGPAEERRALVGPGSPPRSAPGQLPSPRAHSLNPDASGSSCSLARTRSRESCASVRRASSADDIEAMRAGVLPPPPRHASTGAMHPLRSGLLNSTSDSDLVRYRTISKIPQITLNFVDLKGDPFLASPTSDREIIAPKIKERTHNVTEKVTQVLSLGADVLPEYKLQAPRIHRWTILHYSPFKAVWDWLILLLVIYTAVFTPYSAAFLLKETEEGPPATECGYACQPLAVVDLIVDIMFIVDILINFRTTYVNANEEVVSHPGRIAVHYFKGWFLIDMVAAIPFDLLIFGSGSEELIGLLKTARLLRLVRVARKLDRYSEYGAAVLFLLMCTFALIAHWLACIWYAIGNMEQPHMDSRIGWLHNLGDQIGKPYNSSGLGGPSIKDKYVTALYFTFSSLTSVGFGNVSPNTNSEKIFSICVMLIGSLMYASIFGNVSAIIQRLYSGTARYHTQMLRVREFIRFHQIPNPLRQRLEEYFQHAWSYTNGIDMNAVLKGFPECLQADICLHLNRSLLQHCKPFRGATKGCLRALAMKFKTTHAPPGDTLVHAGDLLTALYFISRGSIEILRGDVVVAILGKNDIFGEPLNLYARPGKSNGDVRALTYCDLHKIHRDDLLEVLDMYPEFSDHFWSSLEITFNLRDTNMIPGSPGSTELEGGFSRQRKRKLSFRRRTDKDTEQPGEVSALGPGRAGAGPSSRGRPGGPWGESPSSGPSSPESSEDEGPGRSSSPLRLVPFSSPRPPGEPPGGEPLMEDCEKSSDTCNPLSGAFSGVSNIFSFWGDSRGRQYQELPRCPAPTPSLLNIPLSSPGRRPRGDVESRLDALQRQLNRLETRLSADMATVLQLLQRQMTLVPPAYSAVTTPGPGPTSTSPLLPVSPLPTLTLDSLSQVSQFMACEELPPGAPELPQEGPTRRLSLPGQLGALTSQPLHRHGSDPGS
Cytochrome P450 2C19 (Homo sapiens), sequence (P33261 whole entry, looked up): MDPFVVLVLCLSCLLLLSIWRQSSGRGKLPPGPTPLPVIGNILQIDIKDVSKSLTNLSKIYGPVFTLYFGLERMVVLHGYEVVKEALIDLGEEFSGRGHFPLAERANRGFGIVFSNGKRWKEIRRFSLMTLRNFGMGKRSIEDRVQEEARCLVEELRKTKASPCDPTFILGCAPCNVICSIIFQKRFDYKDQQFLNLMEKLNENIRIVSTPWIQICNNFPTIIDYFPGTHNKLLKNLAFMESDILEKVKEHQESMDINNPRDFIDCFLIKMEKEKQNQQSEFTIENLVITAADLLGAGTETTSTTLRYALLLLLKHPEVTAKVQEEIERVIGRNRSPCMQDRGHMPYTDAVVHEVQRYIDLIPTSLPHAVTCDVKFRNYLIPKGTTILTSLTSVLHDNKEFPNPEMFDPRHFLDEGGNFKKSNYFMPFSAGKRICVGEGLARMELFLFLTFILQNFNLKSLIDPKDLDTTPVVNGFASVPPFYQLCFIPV

Turning to `O=C(O)Cc1csc(-c2ccc(Cl)cc2)n1`, the Potency result in [1], in assay [3], in assay [6], in assay [7], in assay [8] and in assay [9] was “inactive” each time. In addition, the Potency result in [10], in [11], in assay [12] and in [13] was “inactive” each time. The call in assay [2] and in assay [4] was inactive. For the same molecule, the max activation in [5] was -2.73%.

As for `FB(F)F`, the Potency entry in [1], in [3], in [14], in assay [8], in [10] and in assay [11] was “inactive” in each case. Besides, in assay [12], the Potency result was “inactive”. Also, the result in [2] and in assay [4] was inactive.

Take `CCN(C=O)CC`: the Potency entry in assay [1], in assay [3], in [15], in [14], in assay [9] and in [10] was “inactive” in each case. Besides, the Potency entry in assay [11] and in [13] was “inactive” in each case. For the same molecule, the call in assay [4] was inactive. The Potency in [8] was 72.9 µM (active).

For the molecule `Cc1ncc([C@@H](CCCCCCc2ccc3c(n2)NCCC3)CC(=O)O)cn1`, the Potency result in assay [1], in assay [14], in [8], in assay [9], in assay [11] and in assay [13] was “inactive” throughout. In addition, the outcome in assay [2] and in assay [4] was inactive. In addition, the Potency in assay [3] is 38.6 µM (active).

For the molecule `CN1CC(=O)N/C1=N/C(=O)Nc1cccc(Cl)c1`, the Potency entry in assay [1], in [3], in assay [6], in [7], in assay [9] and in assay [10] was “inactive” each time. The Potency result in [12] and in assay [13] was “inactive” in each case. The outcome in assay [2] and in assay [4] was inactive. For the same molecule, in assay [11], the Potency is 20.4 µM (active).

In the case of `CC(C)(C)OC(=O)c1cccc(N)c1`, the Potency result in assay [1], in assay [3] and in assay [12] was “inactive” throughout. Further, the result in assay [2] and in [4] was inactive. For the same molecule, the Potency in assay [14] is 28 µM (active); in assay [9] it was 25.9 µM (active); in assay [10] it was 32.6 µM (active); in assay [11], 7.29 µM (active); in [13], 16.3 µM (active).

As to `CC[N+](CC)(CC(=O)Nc1c(C)cccc1C)Cc1ccccc1` (tested in a mixture with another compound), the Potency result in assay [1], in [3] and in assay [11] was “inactive” each time. Moreover, in assay [4], the result was inactive. The Potency is 0.0262 µM (active) in assay [8] and 52.3 µM (active) in assay [9].

`O=S(=O)(O)c1cccc2c(S(=O)(=O)O)cccc12`: the Potency result in [1], in assay [3], in [14], in [8], in assay [12] and in [13] was “inactive” each time. In addition, in assay [4], the call was inactive. Besides, the results for the Potency in [10] and in [11] were 70.9 µM (active) and 79.5 µM (active), respectively.

`NC(=O)NC1N=C([O][Al])NC1=O` (centres undefined): the Potency entry in [1], in [3], in assay [15], in assay [14], in assay [9] and in [10] was “inactive” each time. Also, in assay [4], the outcome was inactive.

For `Nc1ccncc1N`, the Potency entry in [1], in assay [3], in [14], in [6], in assay [7] and in assay [8] was “inactive” each time. Moreover, the Potency entry in assay [9], in [10], in [11], in assay [12] and in assay [13] was “inactive” in each case. Also, the molecule was classed as inactive in [4]. For the same molecule, the max activation in assay [5] is -0.418%.

In the case of `CCCCOCCOC(=O)COc1cc(Cl)c(Cl)cc1Cl`, the outcome in [2] and in assay [4] was inactive. Moreover, the Potency result in assay [3], in assay [15], in assay [14] and in [13] was “inactive” each time. Further, the Potency is 35.6 µM (active) in assay [9] and 39.9 µM (active) in assay [11].

Consider `C[C@H]1[C@H](NC(=O)/C(=N/OC(C)(C)C(=O)O)c2csc(N)n2)C(=O)N1S(=O)(=O)O` (stereo in doubt), for which the Potency result in assay [1], in [3], in [15], in [8], in assay [9] and in assay [10] was “inactive” each time. Besides, the Potency result in [13] was “inactive”. Moreover, the outcome in [4] was inactive. In addition, the max activation in assay [5] was -2.74%.
